Measured values as given in PubChem BioAssay (NCI).
Compounds without any hit were thinned out: in the full panel of roughly 83,000, 20% have a hit.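 Plates (96-well) were seeded with cells, treated with compound at one concentration, and incubated for 48 hours before percent growth was determined.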 Active and inactive are the calls of the source. Rule for the calls: active = growth percent below 10; inactive = the rest.

Each compound was assayed on HL-60(TB) leukemia (assay: NCI-60 one-dose screen, 48 h (100 = growth as untreated, 0 = no growth, -100 = all killed)). Conditions: 10 µM unless noted.
O=C1C(=O)c2c(nc3ccc(Br)cn23)-c2ccccc21 was tested, and the growth was -58.2% (active). In the case of Cc1ccccc1N1C(c2ccccc2)=NNC12C=CC(=O)c1c(O)cccc12 (stereo not given), the growth is reported as 70.2% (inactive). With O=C1NC(=S)S/C1=C\c1cccc([N+](=O)[O-])c1 the growth was 83.8% (inactive). With CCCCCCCCCCCC[n+]1ccc(CCCCCCCCC)cc1 the growth was -53.3% (active). Cn1cc(-c2nnc(-c3cn(C)c4ncc(Br)cc34)s2)c2cc(Br)ccc21 was tested, and the growth was 106% (inactive). In the case of CN(CCCCCCCCNc1ccnc2ccccc12)Cc1ccc(-c2ccc(-c3ccc(C#N)cc3)s2)cc1, the growth is reported as -58.4% (active). CN1CSC(=S)N(Cc2ccccc2)C1 was tested, and the growth was 79.8% (inactive). For Cc1ccsc1C(=O)CC(=O)C(F)(F)C(F)(F)C(F)(F)F, the growth was 107% (inactive). C=C(C)[C@@H]1CC[C@]2(CN)CC[C@]3(C)[C@H](CC[C@@H]4[C@@](C)(CCCN)[C@H](C(=C)C)CC[C@]43C)[C@@H]12 was tested, and the growth was 53.3% (inactive). With CC[C@]12C=CCN3CC[C@@]4(c5ccc(OC)cc5N(C)[C@H]4[C@@](O)(C(=O)OC)[C@@H]1OC(=O)CCCN1CCOCC1)[C@@H]32 the growth was 97.5% (inactive). In the case of O=C1CC2c3cc(-c4cc5ccccc5o4)ccc3CCN2C(=O)N1c1ccccc1 (stereo not given), the growth is reported as 69.9% (inactive). In the case of C=CC(=O)N1CC2(CC(n3nc(-c4ccc(Oc5ccccc5)cc4)c4c(N)ncnc43)C2)C1, the growth is reported as 62.3% (inactive). With CCCCN1C(=O)CC(SC2CC(=O)N(CCCC)C2=O)C1=O (stereo not given) the growth was 132% (inactive). For Cc1cc(Cl)ccc1Nc1nc(C(F)(F)F)ccc1C(=O)N/N=C/c1ccc([N+](=O)[O-])cc1, the growth was -24.1% (active). For COc1ccc2c(c1)c(-c1noc(-c3cn(C)c4ncc(F)cc34)n1)cn2C, the growth was 84.6% (inactive). NC(=O)c1ccc[n+](CC(=O)N2CCN(c3cc4c(cc3F)c(=O)c(C(=O)O)cn4C3CC3)CC2)c1 was tested, and the growth was 106% (inactive). In the case of Nc1nc(Cl)cc(Cl)n1, the growth is reported as 74.2% (inactive). COc1ccc(Br)c(/C=C2\SC(=Nc3ccc(O)cc3)NC2=O)c1 was tested, and the growth was 76.6% (inactive). With N#Cc1c(-c2ccc(Cl)cc2)nc(NN2C(=O)c3ccccc3C2=O)nc1N1CCOCC1 the growth was 99.8% (inactive). For CCN1CCCC(N2c3ccccc3Sc3ccccc32)C1 (stereo not given), the growth was 93.1% (inactive). In the case of CCCc1cc(C(N)=S)ccn1, the growth is reported as 103% (inactive). CSc1cccc(NC(=O)Nc2nc3c(C)cccc3s2)c1 was tested, and the growth was 85.8% (inactive). In the case of COc1ccccc1-c1ccc2c(N)c(C(=O)c3ccc4c(c3)OCO4)sc2n1, the growth is reported as 37% (inactive). CSc1ccc(N=C=C(c2ccccc2)c2ccccc2)cc1 was tested, and the growth was 79.8% (inactive). CC(=O)OCC1OC(OC2C(COC(C)=O)OC(OCCC[S-])C(OC(C)=O)C2OC(C)=O)C(OC(C)=O)C(OC(C)=O)C1OC(C)=O.[Au+].c1ccc(CN2[CH-]N(Cc3ccccc3)C(c3ccccc3)=C2c2ccccc2)cc1 (stereo not given) was tested, and the growth was 13.6% (inactive). For CCCCC(=O)Nc1ncc(Cc2ccccc2Cl)s1, the growth was -7.94% (active). With COc1ccc(C(O)c2cc3c(N)c(C(=O)Nc4cccc(Br)c4C)sc3nc2C)cc1 (stereo not given) the growth was -41% (active). For C=COC(=O)C(C)(C)C, the growth was 98.9% (inactive). For CCOC(=O)c1ccc(NC(=O)Nc2ncc(Cl)cc2Cl)cc1, the growth was 95.5% (inactive). In the case of COc1ccc(/C=N/OCC(O)CNCc2ccccc2)cc1OC1CCCC1 (stereo not given), the growth is reported as 105% (inactive). CCC(OC(=O)CC(C)C)c1ccccc1 (stereo not given) was tested, and the growth was 102% (inactive). With CN(C)CCN1C(=O)c2cccc3c(-c4ccc(-c5nc6c7ccccc7c7ccccc7c6[nH]5)cc4)ccc(c23)C1=O the growth was 90.7% (inactive). In the case of COc1ccc2c(c1)c(-c1nc(-c3c[nH]c4ncccc34)cs1)cn2CCNC(=O)OC(C)(C)C, the growth is reported as 69.2% (inactive). COc1ccccc1C(=O)NC(=S)Nc1ccc(-c2nc3ccccc3[nH]2)cc1 was tested, and the growth was 59.7% (inactive). For COc1cc2c(cc1OCCCCCCN1CCN(c3ncnc4ccccc34)CC1)N=CC1CCCN1C2=O (stereo not given), the growth was -43.3% (active). c1ccc([P+](CCC[P+](c2ccccc2)(c2ccccc2)c2ccccc2)(c2ccccc2)c2ccccc2)cc1 was tested, and the growth was 30.5% (inactive). Cc1cccc(/C=N/n2c(-c3ccc(Cl)cc3)nc3c(Br)cc(Br)cc3c2=O)c1 was tested, and the growth was 70.8% (inactive). With Cn1cc(-c2csc(-c3cn(CCNC(=O)OC(C)(C)C)c4ccc(F)cc34)n2)c2cccnc21 the growth was 42.7% (inactive). For CN(C)c1ccc(Cc2cc(-c3ccccc3)nn(C/C(=N/O)c3ccccc3)c2=O)cc1, the growth was 54.3% (inactive). For Oc1ccccc1-c1nnc(CNc2ccc(Cl)cc2)o1, the growth was 4.56% (active).
